The campaign covered roughly 290,000 compounds. About 27,000 (9.3%) were called active. This is one part of a sample in which actives are shown more often than they occur. Values without a mark were called inactive. No stated cut-off is given here; in the data, active means inhibition mostly above about 28% (no sharp cut-off); inactive means mostly below about 43%.
assay: A qHTS for Small Molecule Inhibitors of Shiga Toxin; conditions: Vero cells, Shiga toxin protein synthesis inhibition reporter; at 38.7 µM, stronger effect = higher value; further: 0% is about no effect

| SMILES | inhibition |
| --- | --- |
| CC1CCN(C(=O)c2ccc3c(=O)n4c(nc3c2)CCCCC4)CC1 | 19.9% |
| Nc1c(Cl)cc(-c2csc(N3CCCC3c3nc4cc(Cl)c(Cl)cc4n3CCOCCO)n2)cc1Cl (centres undefined) | -18% |
| Cc1nc2ccc(NC(=O)C(F)(F)F)cc2o1 | -11.6% |
| CN(C)CCN=c1cc(-c2ccccc2)oc2ccc(Cl)cc12 | 129% (active) |
| O=C(Nn1cnc2ccccc2c1=O)c1ccc([N+](=O)[O-])cc1Cl | -11.9% |
| O=C(Nc1ccc(-n2cccn2)cc1)C1CCN(Cc2ccsc2)CC1 | -3% |
| CC(=O)N1CCc2cc(S(=O)(=O)NC3CCCCC3)ccc21 | -2.55% |
| COc1cc(/C=C(/NC(=O)c2ccccc2)C(=O)Nc2cccc(O)c2)c([N+](=O)[O-])cc1OC | -3.28% |
| Cc1ccc(Cl)cc1NC(=O)COC(=O)CC(C)(C)C | -3.98% |
| COC(=O)C(C)n1cnc2c(nnn2-c2ccc(F)cc2)c1=O (centres undefined) | 8.93% |
| CN(C)C(=S)Nc1ccc(Br)cc1Cl | 23.8% |
| COC(=O)c1ccc(CSc2nncn2N)cc1 | 26.1% |
| COC(=O)CSc1nnc(-c2cccnc2)o1 | 8.44% |
| C=CCNc1ncnc2ccc(Br)cc12 | -28.8% |
| COc1cc(OC)cc(C(=O)Nc2nnc(SCC(=O)NCC3CCCO3)s2)c1 (centres undefined) | 4.36% |
| CCn1c2ccccc2c2cc(NC(=O)C/C(C)=N/NC(=O)c3ccccc3N)ccc21 | 131% (active) |
| Cc1nc2ccc(S(=O)(=O)N(C)CC(=O)NC(C)c3ccccc3)cc2s1 (centres undefined) | -9.9% |
| C/C(=N\NC(=O)c1ccccc1C)c1ccc(N2CCOCC2)cc1 | 40.6% |
| CN(C(=O)CCN1C(=O)/C(=C/c2ccccc2F)SC1=S)C1CCS(=O)(=O)C1 (centres undefined) | -3.82% |
| O=c1[nH]cccc1-c1nc2ccccc2n1Cc1ccc(Cl)cc1 | -20.4% |

| SMILES | inhibition |
| --- | --- |
| CC(Cc1cccs1)NCc1ccc(Cl)cc1 (centres undefined) | -11.1% |
| CCCc1ccc(OCC(O)CN2CCN(CCO)CC2)cc1 (centres undefined) | -3.37% |
| CC(C)CCC(C)NC(=O)c1ccc2nccnc2c1 (centres undefined) | 95.5% (active) |
| Nc1nnc(SCCN2C(=O)c3ccccc3S2(=O)=O)s1 | -8.37% |
| Cc1[nH]c2ccc(C(=O)N3CCN(C)CC3)cc2c1C | 45.9% (active) |
| CC(C)(CCl)C(=O)Nc1ccc(Sc2ccc(F)cc2)cc1 | 83% (active) |
| CCCNC(=O)CSc1nc(Cc2ccccc2)nc2ccccc12 | -9.69% |
| O=S(=O)(NCc1ccco1)c1cnc(Cl)c(Cl)c1 | -12.1% |
| Cc1ccc(NC(=O)c2sccc2C)cc1[N+](=O)[O-] | 87.3% (active) |
| CC(C)c1ccc(C2C(C(=O)c3ccco3)=C(O)C(=O)N2CC2CCCO2)cc1 (centres undefined) | 1.66% |
| CC(=O)N1CCN(CC(c2ccccc2)c2ccccc2)CC1 | -3.73% |
| CCOc1cc(C(=S)N2CCOCC2)ccc1OS(=O)(=O)c1ccc(Br)cc1 | 1.09% |
| Cc1ccc(NC(=O)C(CC(=O)O)C2CCCO2)c(C)c1 (centres undefined) | -1.94% |
| COc1ccc(-n2c(-c3ccc(OC)c(OC)c3)n[nH]c2=S)cc1 | -6.08% |
| COc1cc(C(=O)NCc2ccncc2)cc(Br)c1OCc1ccccc1 | -9.85% |
| CCc1cc(-c2nnc(SCC(=O)NC3CC3)n2C)cs1 | 14.1% |
| Cc1ccc(Sc2cc(C(=O)c3ccccc3C(=O)O)ccc2[N+](=O)[O-])cc1 | 1.21% |
| COC(=O)/C=C\C(=O)Nc1cccc([N+](=O)[O-])c1 | 26.5% |
| COc1ccc(OCCCC(=O)NCCc2ccccc2)cc1 | -4.42% |
| CC(C)c1ccccc1OCC(O)CN(CC(O)COc1cccc2ccccc12)C(C)C (centres undefined) | -14.8% |

| SMILES | inhibition |
| --- | --- |
| O=C(NC1CCCC1)C1CC(=O)N(c2ccc(F)cc2)C1 (centres undefined) | -11.9% |
| Cc1nn(C(C)C(=O)NCCC2=CCCCC2)c(=O)c2nn(-c3ccccc3)c(C)c12 (centres undefined) | 18.5% |
| Cc1ccc(S(=O)(=O)N(Cc2cc3ccccc3[nH]c2=O)CC2CCCO2)cc1 (centres undefined) | -2.48% |
| CCc1ccc(N2CC(O)=C(c3nc4ccccc4c(=O)[nH]3)C2=N)cc1 | 23.1% |
| Cc1ccc(C(=O)N(CC(=O)NC2CCCC2)c2ccc(F)cc2)s1 | -7.38% |
| O=C(Nc1ccc(-c2cscn2)cc1)C1CCCN(Cc2ccc(CO)o2)C1 (centres undefined) | 7.25% |
| C/C(=C/c1ccccc1)C(=O)N1CCN(c2ccccc2)CC1 | 18.9% |
| Cn1c(SCc2nc3ccccc3s2)nnc1-c1ccc2c(c1)OCO2 | 59% (active) |
| CNC(=S)N/N=C/c1cn(Cc2ccc(C)cc2)c2ccccc12 | 21.9% |
| O=C(O)CSc1c2c(nc3cc(C(=O)Nc4cccc(C(F)(F)F)c4)ccc13)CCCC2 | -3.73% |
| CN(C(=O)CN1C(=O)S/C(=C\c2ccccc2F)C1=O)C1CCS(=O)(=O)C1 (centres undefined) | -0.834% |
| Cc1cccc(N=C2NN=C(c3c[nH]c4ccccc34)CS2)c1 | 42.1% (active) |
| CCS(=O)(=O)N1CCC(N2CCN(c3ccccc3)CC2)CC1 | -4.18% |
| COc1cccc(Nc2ncccc2C(=O)O)c1 | 96.7% (active) |
| CCCn1c(C)cc(/C=C(\C#N)C(=O)OCC(=O)Nc2cc(OC)c(OC)c(OC)c2)c1C | 32.6% (active) |
| COc1ccccc1C(C)NC(=O)Cc1ccsc1 (centres undefined) | -7.47% |
| CS(=O)(=O)c1ccc2nc(NC(=O)c3ccc(N4CCCC4=O)cc3)sc2c1 | 8.48% |
| O=C(c1cn(-c2ccccc2)nc1-c1cccnc1)N1CCCCC1 | -13.3% |
| Cc1cc2nc(SCCN3CCOCC3)[nH]c2cc1C | 59.3% (active) |

— PubChem BioAssay AID2315 (National Center for Advancing Translational Sciences (NCATS), 2010)
